Reference: ChEMBL document CHEMBL3988442, “University of Dundee, Small-Polar-MMV Screening Library” (2021)

Each molecule was assayed against T1, Aspartate--tRNA(Asp/Asn) ligase (Mycobacterium tuberculosis (strain ATCC 25618 / H37Rv)) (UniProt P9WFW3) (assay: Assay for Asp RNA synthetase-1 from Mycobacterium tuberculosis). Conditions: 30 µM.
T1 sequence (whole entry): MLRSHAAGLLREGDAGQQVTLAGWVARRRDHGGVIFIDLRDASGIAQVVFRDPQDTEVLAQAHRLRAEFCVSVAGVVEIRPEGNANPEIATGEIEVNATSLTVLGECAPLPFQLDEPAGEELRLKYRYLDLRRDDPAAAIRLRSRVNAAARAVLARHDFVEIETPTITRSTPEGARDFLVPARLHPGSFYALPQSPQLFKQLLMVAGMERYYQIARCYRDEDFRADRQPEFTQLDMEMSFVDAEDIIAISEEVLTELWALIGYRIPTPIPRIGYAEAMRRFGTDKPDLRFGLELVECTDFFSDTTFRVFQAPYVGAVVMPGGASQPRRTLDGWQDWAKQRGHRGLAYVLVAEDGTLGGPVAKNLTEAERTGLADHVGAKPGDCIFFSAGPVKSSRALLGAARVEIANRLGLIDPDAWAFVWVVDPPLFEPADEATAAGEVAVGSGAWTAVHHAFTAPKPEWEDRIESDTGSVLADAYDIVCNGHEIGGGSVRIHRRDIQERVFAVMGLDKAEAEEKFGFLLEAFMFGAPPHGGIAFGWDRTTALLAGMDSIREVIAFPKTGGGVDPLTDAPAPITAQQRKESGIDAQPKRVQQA
Assay type: functional
Set-up: scale not given: direction of the effect not stated beside the values
`COc1cc(CNc2cnn(C)c2)cc2c1OCCO2` was tested, and the Percent Effect was -1.79%. With `CN(CCO)C[C@@H]1CN(C(=O)c2c(F)cccc2Cl)C[C@@H]1CO` the Percent Effect was 2.26%. In the case of `Cc1nc(C)n(CC2CCCN2Cc2cn3c(C)cccc3n2)n1` (stereo not given), the Percent Effect was -5.04%. Work on `CN(C)c1cc(CNC(=O)c2ccc(=O)[nH]n2)ccn1` yielded a Percent Effect of -3.92%. In the case of `Fc1cccc(N2C[C@H]3CCN(c4cccnc4)C[C@H]3C2)c1`, the Percent Effect was 6.15%. In the case of `Cn1ccc(CN2CCC(CO)CC2)cc1=O`, the Percent Effect was -0.422%. Molecule `CCCc1cc(C(=O)N2CCOC(c3nc(-c4cccs4)no3)C2)no1` (stereo not given) has a Percent Effect of -0.544%. `CCCN1CCN(C(=O)c2cnccn2)[C@H]2CS(=O)(=O)C[C@H]21` gave a Percent Effect of -3.33%. `CC(c1nc(C2CC2)no1)N1CCN(c2ccc(C#N)cn2)CC1` (stereo not given) showed a Percent Effect of -0.15%. For `COC(=O)N1CCCC(C(=O)NCc2cc3cccc(OC)c3o2)C1` (stereo not given), the Percent Effect was -0.457%. `Cc1nc(CN2CCC3(CCN(c4ncc(F)cn4)C3)C2=O)cs1` (stereo not given) was tested, and the Percent Effect was 7.33%. `CCn1cc(NC(=O)NCC2(N3CCOCC3)CCSC2)cn1` (stereo not given) was tested, and the Percent Effect was 1.79%. In the case of `O=C(CCn1ccccc1=O)Nc1ccc(F)c(Cl)c1`, the Percent Effect was 5.06%. `CCc1nnc2n1CCN(Cc1csc(-c3cnn(C)c3)n1)C2` gave a Percent Effect of 6.46%. With `Cc1cnn(CC2CN(CCS(=O)(=O)c3ccccc3)CCO2)c1` (stereo not given) the Percent Effect was -0.24%. In the case of `CCc1nc(N)sc1C(=O)N1CCCC(CCc2ccccc2C)C1` (stereo not given), the Percent Effect was 6.53%. Molecule `CN(C)S(=O)(=O)N1CCC[C@]2(C[C@@H](Oc3ccccn3)CO2)C1` has a Percent Effect of 3.16%. With `COc1ccc(Cl)cc1NCC(=O)NCCNc1cnccn1` the Percent Effect was -0.88%. With `COc1ccc(CN2C[C@@H]3COC[C@]3(COc3cccnc3)C2)cc1` the Percent Effect was -3.56%. `O=C(c1ccccn1)N1Cc2nccn2CC(CN2CCOCC2)C1` (stereo not given) showed a Percent Effect of 11.5%. With `CCc1csc(C2CCCN(C(=O)c3c[nH]c(C)n3)C2)n1` (stereo not given) the Percent Effect was -0.0911%. `CC(=O)Nc1nc(CN2CCCC2Cn2cc(C)cn2)cs1` (stereo not given) was tested, and the Percent Effect was -2.91%. For `CCCS(=O)(=O)N1CCO[C@H]2[C@H](OCc3ccccn3)CC[C@@H]21`, the Percent Effect was 3.5%. In the case of `Cc1nnc(NCc2ccccc2Cl)c(C#N)c1C`, the Percent Effect was 16.3%. Work on `CC(C)N(C)CC(=O)N1CCCC(c2ccc(C(=O)O)cc2)C1` (stereo not given) yielded a Percent Effect of -4.14%. For `CCS(=O)(=O)N1CCC2(CC(=O)N(c3cccc(C)c3)C2)C1` (stereo not given), the Percent Effect was 2.82%. `CCN1CCn2c(C)cnc2C12CCN(C(=O)c1ccc(Cl)cc1)CC2` showed a Percent Effect of 2.04%. Molecule `O=C(NC[C@]12COC[C@H]1CN(Cc1nccs1)C2)c1ccccc1` has a Percent Effect of -2.56%. Molecule `CC(C)C1CN(C(=O)c2nccnc2N)CCS1` (stereo not given) has a Percent Effect of 13%. Work on `Cc1cnn(CC2CCCN2C(=O)c2ccc3nnc(C)n3c2)c1` (stereo not given) yielded a Percent Effect of 0.189%. `COc1ccc(N2CCC(C(=O)/N=c3/[nH]ccs3)CC2)nn1` showed a Percent Effect of -0.842%. With `Cc1nc2ccccc2c(=O)n1CCC(=O)N1CCNC(=O)C1` the Percent Effect was -5.81%. `COc1ccc(C2(NC(=O)CCn3cncn3)CCCCC2)cc1` was tested, and the Percent Effect was -7.19%. Molecule `COC(=O)c1cccc(C(=O)N2CCN(c3ccccc3F)CC2)n1` has a Percent Effect of -0.801%. `Cc1cccc(N2CCN(C(=O)Nc3cnn(CC(N)=O)c3)CC2)c1` was tested, and the Percent Effect was -2.01%. For `COc1ccc(CCNC(=O)NC2CCCC2)cc1OC`, the Percent Effect was 2.58%. Molecule `Cc1cccc2[nH]c(C3CCN(C(=O)c4ccnn4C)CC3)nc12` has a Percent Effect of -0.0892%. In the case of `Cn1cc(CC2CCN(C(=O)NCCc3cccc(O)c3)C2)cn1` (stereo not given), the Percent Effect was -5.03%. `Cn1c(C2CC2)nc2c1CCN(CC(=O)Nc1nncs1)C2` showed a Percent Effect of 7.07%. In the case of `Cc1ccc(N2CCCC(NCc3cccc4c3OCCO4)C2)nn1` (stereo not given), the Percent Effect was 4.13%.

Each molecule was assayed against Shiga toxin 2 (Escherichia coli O157:H7) (UniProt P09385+P09386) (assay: E. coli 0.157:H7 Shiga Toxin SOP - stx2 screening assay). Conditions: 30 µM.
Assay type: functional
Set-up: scale not given: direction of the effect not stated beside the values
`COc1cc(CNc2cnn(C)c2)cc2c1OCCO2` showed a Percent Effect of 7.95%. `CN(CCO)C[C@@H]1CN(C(=O)c2c(F)cccc2Cl)C[C@@H]1CO` was tested, and the Percent Effect was -49%. Molecule `Cc1nc(C)n(CC2CCCN2Cc2cn3c(C)cccc3n2)n1` (stereo not given) has a Percent Effect of -2.35%. With `CN(C)c1cc(CNC(=O)c2ccc(=O)[nH]n2)ccn1` the Percent Effect was -29.1%. For `Fc1cccc(N2C[C@H]3CCN(c4cccnc4)C[C@H]3C2)c1`, the Percent Effect was -16.5%. For `Cn1ccc(CN2CCC(CO)CC2)cc1=O`, the Percent Effect was -5.61%. `CCCc1cc(C(=O)N2CCOC(c3nc(-c4cccs4)no3)C2)no1` (stereo not given) was tested, and the Percent Effect was -10.2%. For `CCCN1CCN(C(=O)c2cnccn2)[C@H]2CS(=O)(=O)C[C@H]21`, the Percent Effect was -11.3%. `CC(c1nc(C2CC2)no1)N1CCN(c2ccc(C#N)cn2)CC1` (stereo not given) showed a Percent Effect of -13.8%. With `COC(=O)N1CCCC(C(=O)NCc2cc3cccc(OC)c3o2)C1` (stereo not given) the Percent Effect was 14.7%. With `Cc1nc(CN2CCC3(CCN(c4ncc(F)cn4)C3)C2=O)cs1` (stereo not given) the Percent Effect was -9.92%. `CCn1cc(NC(=O)NCC2(N3CCOCC3)CCSC2)cn1` (stereo not given) showed a Percent Effect of -20%. `O=C(CCn1ccccc1=O)Nc1ccc(F)c(Cl)c1` was tested, and the Percent Effect was -7.92%. In the case of `CCc1nnc2n1CCN(Cc1csc(-c3cnn(C)c3)n1)C2`, the Percent Effect was -29.4%. Molecule `Cc1cnn(CC2CN(CCS(=O)(=O)c3ccccc3)CCO2)c1` (stereo not given) has a Percent Effect of 0.99%. For `CCc1nc(N)sc1C(=O)N1CCCC(CCc2ccccc2C)C1` (stereo not given), the Percent Effect was -7.07%. With `CN(C)S(=O)(=O)N1CCC[C@]2(C[C@@H](Oc3ccccn3)CO2)C1` the Percent Effect was -10.1%. Work on `COc1ccc(Cl)cc1NCC(=O)NCCNc1cnccn1` yielded a Percent Effect of 25.1%. Work on `COc1ccc(CN2C[C@@H]3COC[C@]3(COc3cccnc3)C2)cc1` yielded a Percent Effect of -5.5%. For `O=C(c1ccccn1)N1Cc2nccn2CC(CN2CCOCC2)C1` (stereo not given), the Percent Effect was -21.6%. In the case of `CCc1csc(C2CCCN(C(=O)c3c[nH]c(C)n3)C2)n1` (stereo not given), the Percent Effect was -10.2%. For `CC(=O)Nc1nc(CN2CCCC2Cn2cc(C)cn2)cs1` (stereo not given), the Percent Effect was -25.9%. For `CCCS(=O)(=O)N1CCO[C@H]2[C@H](OCc3ccccn3)CC[C@@H]21`, the Percent Effect was -8.66%. `Cc1nnc(NCc2ccccc2Cl)c(C#N)c1C` showed a Percent Effect of 10.3%. Work on `CC(C)N(C)CC(=O)N1CCCC(c2ccc(C(=O)O)cc2)C1` (stereo not given) yielded a Percent Effect of 18.4%. `CCS(=O)(=O)N1CCC2(CC(=O)N(c3cccc(C)c3)C2)C1` (stereo not given) was tested, and the Percent Effect was -11.5%. Molecule `CCN1CCn2c(C)cnc2C12CCN(C(=O)c1ccc(Cl)cc1)CC2` has a Percent Effect of 8.49%. With `O=C(NC[C@]12COC[C@H]1CN(Cc1nccs1)C2)c1ccccc1` the Percent Effect was -14.5%. `CC(C)C1CN(C(=O)c2nccnc2N)CCS1` (stereo not given) was tested, and the Percent Effect was -15.2%. `Cc1cnn(CC2CCCN2C(=O)c2ccc3nnc(C)n3c2)c1` (stereo not given) gave a Percent Effect of -37.5%. For `COc1ccc(N2CCC(C(=O)/N=c3/[nH]ccs3)CC2)nn1`, the Percent Effect was -7.73%. For `Cc1nc2ccccc2c(=O)n1CCC(=O)N1CCNC(=O)C1`, the Percent Effect was 27.4%. `COc1ccc(C2(NC(=O)CCn3cncn3)CCCCC2)cc1` gave a Percent Effect of 1.34%. With `COC(=O)c1cccc(C(=O)N2CCN(c3ccccc3F)CC2)n1` the Percent Effect was -16.2%. With `Cc1cccc(N2CCN(C(=O)Nc3cnn(CC(N)=O)c3)CC2)c1` the Percent Effect was -45.6%. For `COc1ccc(CCNC(=O)NC2CCCC2)cc1OC`, the Percent Effect was -10.6%. For `Cc1cccc2[nH]c(C3CCN(C(=O)c4ccnn4C)CC3)nc12`, the Percent Effect was -69.6%. For `Cn1cc(CC2CCN(C(=O)NCCc3cccc(O)c3)C2)cn1` (stereo not given), the Percent Effect was -12.2%. `Cn1c(C2CC2)nc2c1CCN(CC(=O)Nc1nncs1)C2` gave a Percent Effect of -9.76%. In the case of `Cc1ccc(N2CCCC(NCc3cccc4c3OCCO4)C2)nn1` (stereo not given), the Percent Effect was 19%.
